Screens as filed in PubChem.
Rows were chosen to be rich in hits. Some 7.4% of all compounds tested hit in one or more screens of this group.
Tau fil binding: tau filament binding | P10636 | recombinant tau filaments, thioflavin S fluorescence, 15 h; filaments grown with octadecylsulfate alongside compound | Potency, µM (top dose mostly 57.1 µM) | 71,000 tested, 2% active | AID 596;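 further: actives lower thioflavin S fluorescence by blocking filaments or displacing dye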
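Quantitative HTS: thioflavine S signal from ODS-induced tau filaments, excited at 450 nm, emission 510 nm. Conditions: 1 uM tau, 30 uM ODS, 15 h at 37 C, pH 7.4.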
TSHR agonist: agonists of human thyroid stimulating hormone receptor; AID 926; HEK293-CNG-TSHR cells (CNG channel as cAMP sensor), membrane potential dye, cAMP; 73,000 tested, 0.48% active; P16473; Potency, µM (top dose mostly 57.1 µM), usual class: activators; active means well fitted activation curve with a large enough effect in the main read-out, with a control signal flat, not every such curve was filed as active; inconclusive means small, poorly fitted or top-dose-only effect, or a change in a side signal; inactive means no such curve, though single readings can be large or run the other way; reference of the percent scale not stated here;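 further: the control signal comes from parental cells without the receptor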
Target sequence (P16473 whole entry, looked up): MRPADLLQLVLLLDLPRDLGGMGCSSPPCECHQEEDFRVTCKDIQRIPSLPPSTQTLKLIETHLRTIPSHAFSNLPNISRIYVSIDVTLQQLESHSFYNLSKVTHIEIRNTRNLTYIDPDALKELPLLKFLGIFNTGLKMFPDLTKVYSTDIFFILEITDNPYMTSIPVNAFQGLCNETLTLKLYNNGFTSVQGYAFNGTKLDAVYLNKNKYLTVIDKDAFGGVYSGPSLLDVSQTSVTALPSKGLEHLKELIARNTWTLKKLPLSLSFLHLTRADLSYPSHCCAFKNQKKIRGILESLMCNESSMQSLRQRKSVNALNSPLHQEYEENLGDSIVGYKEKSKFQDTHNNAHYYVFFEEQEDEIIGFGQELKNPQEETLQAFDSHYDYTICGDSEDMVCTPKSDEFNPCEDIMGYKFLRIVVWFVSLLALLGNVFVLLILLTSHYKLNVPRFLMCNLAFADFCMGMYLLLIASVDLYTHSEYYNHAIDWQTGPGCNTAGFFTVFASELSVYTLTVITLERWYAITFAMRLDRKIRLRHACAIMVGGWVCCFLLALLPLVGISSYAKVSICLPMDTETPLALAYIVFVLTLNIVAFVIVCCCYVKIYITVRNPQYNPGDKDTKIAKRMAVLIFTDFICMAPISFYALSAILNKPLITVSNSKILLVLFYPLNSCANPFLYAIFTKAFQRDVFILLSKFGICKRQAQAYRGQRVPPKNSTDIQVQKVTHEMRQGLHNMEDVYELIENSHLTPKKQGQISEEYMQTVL
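HEK 293 cells stably expressing TSHR and a cAMP-gated CNG channel; parental CNG-only cells as counterscreen. Cells preloaded 60 min with membrane potential dye plus 100 uM RO 20-1724, then compound 30 min; fluorescence read at 590 nm.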
ERK AVP inh: inhibitors of vasopressin-stimulated ERK signaling pathway; HEK293-V1b, vasopressin-stimulated pERK AlphaScreen; Potency, µM (highest dose often 57.5 µM), most hits filed as inhibitors; 72,000 tested, 0.99% active; AID 995; further: nearly all actives have a fitted effect of over 55% in size
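qHTS, compounds titrated on V1b-expressing HEK293 cells. Preincubation 30 min at 37C, vasopressin 25 nM for 5 min, lysis 10 min, bead incubation 5 hr at room temperature.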
HEK293 cAMP cs: parental HEK293 cAMP activation (counter-screen); 73,000 tested, 2.5% active; Potency, µM (titrated, usually from 57.1 µM), actives largely listed as activators; parental HEK293 CNG cAMP sensor, membrane potential fluorescence; further: nearly all actives have a fitted effect of over 55% in size
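Parental HEK 293 cells stably expressing a cAMP-gated CNG channel were loaded with membrane potential dye containing 100 uM RO 20-1724 for 60 min. Compound added for 30 min; depolarization read as fluorescence intensity at 590 nm.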
CRE Fsk mod: modulators of forskolin-stimulated CRE signaling in CHO cells; CHO CRE-bla reporter (cAMP response element driving beta-lactamase), forskolin EC10, beta-lactamase ratio; Potency, µM (titrated, usually from 38.2 µM), hits mostly activators; 71,000 tested, 2.5% active; AID 662; active means well fitted activation curve with a large enough effect in the signal ratio, with a control signal flat, not every such curve was filed as active; inconclusive means small, poorly fitted or top-dose-only effect, or effect the other way, or a change in a side signal; the % refers to the signal ratio
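CRE-bla CHO cells stimulated with EC10 NKH 477 (water-soluble forskolin) and compound titrations, 3 h at 37C; beta-lactamase read with CCF4 after 2 h at room temperature. Activity from 460/530 nm emission ratio, AC50 values for positive or negative modulation.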
Large screens that a line does not name were inactive. Unless noted, the call rests on the fitted dose curve; in most records, active means well fitted curve in the direction sought with a large enough effect; inconclusive means small, poorly fitted or top-dose-only effect, or another doubt; inactive means no such curve, though single readings can be large; an effect the other way counts as inactive or inconclusive.

CCOC(=O)c1c(C2CCN(C(=O)OCC)CC2)nc2ccccn12	TSHR agonist inconclusive, HEK293 cAMP cs 0.32µM, CRE Fsk mod inconclusive (no result: ERK AVP inh)
Cn1cccc1C(=O)N1CCC2(CCCN(c3cccc(-c4ccccc4)c3)C2)CC1	none
O=C(N1CCCCC1)C1(c2ccccc2)CCOCC1	TSHR agonist inconclusive, HEK293 cAMP cs 16µM
C#CC(C)OC(=O)c1nnc2c3ccccc3n(COC)c2n1 (configuration not stated)	none (no result: Tau fil binding, CRE Fsk mod)
CCCCn1c(=N)n(CC(O)COc2ccc(C)cc2)c2ccccc21 (configuration not stated)	TSHR agonist inconclusive, HEK293 cAMP cs 16µM
CCCC(=O)N(c1ccc(OCC)cc1)C1C=CS(=O)(=O)C1 (configuration not stated)	TSHR agonist inconclusive, HEK293 cAMP cs 3.16µM
CC(C)=CC1C(C(=O)Nc2ccc(Br)cn2)C1(C)C (configuration not stated)	TSHR agonist inconclusive, HEK293 cAMP cs 25µM
Cc1cccc(OCc2nnc(SCC(=O)c3ccccc3)o2)c1	TSHR agonist inconclusive, HEK293 cAMP cs 4µM
CCOC(=O)c1ccc(N)cc1	none
O=C1c2ccccc2C(=O)N1CCCc1nc(-c2ccccn2)no1	none
CCC(=O)Nc1cccc(NC(=O)CSc2nnc(C(C)C)n2CC)c1	TSHR agonist inconclusive, HEK293 cAMP cs 12.6µM, CRE Fsk mod inconclusive
CCCNC(=O)c1c(N)n(-c2cccc(OC)c2)c2nc3ccccc3nc12	CRE Fsk mod inconclusive
NN(CC(=O)O)CC(=O)O	none
COc1cccc(-c2ccc3ncnc(NCc4cccs4)c3c2)c1	TSHR agonist inconclusive, ERK AVP inh 15.8µM, HEK293 cAMP cs inconclusive, CRE Fsk mod inconclusive
Clc1ccc(Cn2ncc3c(N4CCCC4)ncnc32)cc1	CRE Fsk mod 10µM
Cc1c(CCC(=O)O)c(=O)oc2cc3occ(-c4ccc(F)cc4)c3cc12	CRE Fsk mod 10µM
COC(=O)c1cnn2c3c(c(C)nc12)CCCC3	CRE Fsk mod inconclusive
O=C(c1nn(Cc2ccccc2)c(=O)c2ccccc12)N1CCN(c2ccccn2)CC1	TSHR agonist inconclusive, HEK293 cAMP cs 4µM, CRE Fsk mod inconclusive
COCCNc1nc(C(C)(C)C)nc2c1nnn2Cc1ccccc1Cl	TSHR agonist inconclusive, HEK293 cAMP cs 2.5µM
COCCNc1ncnc2ccc(-c3ccoc3)cc12	none
C=C(C)CSc1nncn1/N=C/c1ccc(OC)cc1	ERK AVP inh inconclusive
Cn1cnc([N+](=O)[O-])c1SCC(=O)O	none
COc1cccc(C(=O)N(Cc2ccc3c(c2)OCO3)Cc2nc3ccccc3c(=O)[nH]2)c1	ERK AVP inh inconclusive, CRE Fsk mod 5µM
Cc1cc(C)n2cc(CSc3nc4cc(Cl)ccc4o3)nc2n1	CRE Fsk mod inconclusive
CC(C)c1nnc(NC(=O)c2cccs2)s1	none (no result: ERK AVP inh)
Oc1ccc(N=Cc2ccc(O)c(O)c2)cc1	Tau fil binding 6.3µM, ERK AVP inh inconclusive, CRE Fsk mod inconclusive
Cc1nn(-c2ccccc2)c(C)c1C(=O)OCC(=O)c1c(N)n(CC(C)C)c(=O)n(C)c1=O	TSHR agonist inconclusive, ERK AVP inh inconclusive, HEK293 cAMP cs 16µM
Cc1ccc2nc3c(cc(C(=O)NCc4cccnc4)c(=N)n3C(C)C)c(=O)n2c1	CRE Fsk mod inconclusive
CCCn1c(=N)n(CC(O)COc2cccc(C)c2)c2ccccc21 (configuration not stated)	TSHR agonist inconclusive, HEK293 cAMP cs 16µM
Nc1ncnc2nn([C@H]3O[C@@H](CO)[C@@H](O)[C@H]3O)nc12	none
COC(=O)c1sccc1NC(=O)c1cccnc1	CRE Fsk mod 13µM
CCN(CCO)c1ccc(-n2c(N)c(C(=O)OC)c3nc4ccccc4nc32)cc1	none
NC1=C(O)C(=O)[C@H](c2c[nH]c3ccc(OCc4ccccc4)cc23)O1	none
COC(=O)c1ccc(OC)c(CSc2nnc(COc3ccccc3)o2)c1	TSHR agonist inconclusive, HEK293 cAMP cs 13µM, CRE Fsk mod inconclusive
NC(N)=N[C@H](CC(=O)O)c1ccccc1	none
Cc1c2c(nc3c(C(=O)NC4CCCC4)cnn13)CCCC2	TSHR agonist inconclusive, HEK293 cAMP cs inconclusive, CRE Fsk mod 2.5µM
N#CCc1nc(CSc2nc3ccccc3s2)cs1	none
CN(Cc1ccccc1)C(=O)N[C@@H](Cc1ccccc1)C(=O)O	none
COc1ccc2cc3c(N)c(C(=O)NCc4ccco4)sc3nc2c1	ERK AVP inh inconclusive, CRE Fsk mod 12.6µM
CCCCNc1nc(SC)nc2nc[nH]c12	CRE Fsk mod inconclusive
CCOC(=O)CN1CC23C=CC(O2)C(C(=O)Nc2cc(OC)ccc2OC)C3C1=O (configuration not stated)	Tau fil binding 13µM
O=C1c2ccccc2C(=O)N1CCCc1nc(-c2ccc(Cl)cc2)no1	TSHR agonist inconclusive, HEK293 cAMP cs 0.16µM
COc1c2ccoc2c(OC)c2oc(=O)ccc12	none (no result: Tau fil binding, TSHR agonist, HEK293 cAMP cs, CRE Fsk mod)
CC(C)n1c(=N)c(C(=O)NCCc2ccccc2)cc2c(=O)n3ccccc3nc21	Tau fil binding 3.2µM, TSHR agonist inconclusive, CRE Fsk mod 10µM
CCC(CC)C(=O)NCCc1ccc(OC)c(OC)c1	none
CCOC(=O)c1cc(C)sc1N1C(=O)C2C3C=CC(C3)C2C1=O (configuration not stated)	TSHR agonist 2µM, CRE Fsk mod inconclusive
Cc1csc(Sc2nc3c(c(=O)[nH]c(=O)n3C)n2Cc2ccccc2Cl)n1	none
CN(C)c1ncnc2ccc(-c3ccccc3C#N)cc12	CRE Fsk mod 2µM
COc1ccc2nc(SCc3nc(N)nc(Nc4ccccc4)n3)[nH]c2c1	ERK AVP inh inconclusive, CRE Fsk mod 2µM
CN(C)c1ccc(-c2nccc(NCCN3CCOCC3)n2)cc1	CRE Fsk mod inconclusive
N#Cc1c2n(c3c(=O)n(Cc4ccccc4)cnc13)CCCC2	none
O=C(O)c1c[nH]c2c(ccc3[nH]cc(C(=O)O)c(=O)c32)c1=O	none
COC(=O)NC(c1ccc2ccccc2c1)C(C(C)=O)C(=O)OC (configuration not stated)	none (no result: Tau fil binding, CRE Fsk mod)
COc1cccc2c1[C@@H]1CN(CCCCn3c(=O)[nH]c4c(sc5ncc(-c6ccccc6)nc54)c3=O)C[C@H]1CO2	Tau fil binding inconclusive, TSHR agonist inconclusive, ERK AVP inh inconclusive
C=CCOC(=O)C(C(C)=O)C(NC(=O)OC)c1cccc(C)c1 (configuration not stated)	none (no result: Tau fil binding, CRE Fsk mod)
COc1ccc2c(c1)Cc1sc(NC(=O)c3cccs3)nc1-2	Tau fil binding 25.1µM, ERK AVP inh inconclusive
COC(=O)c1ccc(C(NC(=O)OCc2ccccc2)/C(F)=C/[C@@H](C)C(=O)NC2CCCCC2)cc1 (some centres not stated)	TSHR agonist inconclusive, HEK293 cAMP cs inconclusive
Clc1ccc2c(N3CCC(CCC4CCN(c5ncnc6cc(Cl)ccc56)CC4)CC3)ncnc2c1	none
